# Bioassay records as filed in PubChem.
# HGIII-sPLA2 inh – Inhibits HGIII-sPLA2 liposome hydrolysis, primary screen; inhibition, % at 12.2 µM; Q9NZ20; AID 743126; 370,000 compounds, 0.56% hits; QFRET BODIPY PC-A2 liposome hydrolysis, fluorescence;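 active = inhibition above mean plus 3 SD of compounds lying within the high and low control bounds, cut at about 19% in these data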;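 note: 0% = median of test compound wells and 100% = no enzyme DMSO wells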
# Fh CTSL1 inh – counter-screen for PFM18AAP inhibitors: inhibitors of F. hepatica cathepsin L1. inhibition, % at 5.96 µM. AID 1906. 300,000 compounds, 0.49% hits. recombinant F. hepatica cathepsin L1, Z-Leu-Arg-MCA fluorescence;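 active = inhibition above the mean of all tested compounds plus 3 SD, set per screening campaign, cut at about 17% in these data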;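 note: 0% = plate median of test compound wells and 100% = 1 µM Z-Phe-Ala-diazomethylketone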
# APOBEC3G inh – blocks human APOBEC3G single-stranded DNA deamination. recombinant A3G, ssDNA deamination FAM/TAMRA fluorescence. inhibition, % at 20 µM. 330,000 compounds, 0.28% hits. AID 493012;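 active = inhibition of at least 40% at 20 µM, with no more than 30% in the related APOBEC3A deaminase screen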;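 note: plate controls were DMSO wells with A3G for no effect and wells lacking A3G enzyme for full effect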
# Target sequence (Q9HC16 whole entry, looked up): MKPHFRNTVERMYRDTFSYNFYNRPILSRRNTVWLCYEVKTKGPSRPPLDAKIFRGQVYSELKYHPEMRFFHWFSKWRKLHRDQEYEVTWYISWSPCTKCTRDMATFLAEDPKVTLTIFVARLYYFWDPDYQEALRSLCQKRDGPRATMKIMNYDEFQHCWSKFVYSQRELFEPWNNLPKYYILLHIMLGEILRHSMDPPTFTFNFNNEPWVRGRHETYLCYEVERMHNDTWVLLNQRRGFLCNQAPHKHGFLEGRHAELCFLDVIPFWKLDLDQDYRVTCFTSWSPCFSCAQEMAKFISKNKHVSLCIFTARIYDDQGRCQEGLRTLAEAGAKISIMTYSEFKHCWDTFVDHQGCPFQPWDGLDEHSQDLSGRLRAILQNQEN
# A3A deaminase – inhibitors of human APOBEC3A DNA deaminase; P31941; recombinant A3A, FAM/TAMRA ssDNA deamination fluorescence; inhibition, % at 20 µM; 330,000 compounds, 0.41% hits; AID 493011;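 active = at least 40% inhibition at 20 µM here, with at most 30% in a related deaminase screen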;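 note: plate controls were A3A with DMSO for no effect and wells lacking A3A enzyme for full effect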
# Target sequence (P31941 whole entry, looked up): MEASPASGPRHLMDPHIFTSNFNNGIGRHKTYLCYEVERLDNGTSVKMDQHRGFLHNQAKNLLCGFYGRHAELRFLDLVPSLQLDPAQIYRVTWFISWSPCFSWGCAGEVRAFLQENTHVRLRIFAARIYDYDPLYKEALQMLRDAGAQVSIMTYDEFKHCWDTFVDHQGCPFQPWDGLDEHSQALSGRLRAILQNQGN
# NALP1 yeast inh – NALP1 inhibition; 280,000 compounds, 0.61% hits; inhibition, % at 10 µM; AID 2071; S. cerevisiae NALP1/ASC/caspase-1 growth, X-gal OD620, 72 h; in the data active = inhibition mostly above about 24%, no sharp cut-off; inactive = mostly below about 32%
# A3G conf – confirmation of human APOBEC3G DNA deaminase inhibitors. shares compounds with APOBEC3G inh. recombinant A3G ssDNA deaminase, UDG/FAM-TAMRA fluorescence. inhibition, % at 20 µM. 890 compounds, 72% hits. AID 493152;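 active = inhibition reaching a set limit in any replicate at 20 µM, the limit being 80% of the first screen's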
# UDG ctr A3G – counter-screen for APOBEC3G inhibitors: E. coli UDG. inhibition, % at 20 µM. 710 tested, under 10 active. UDG counterscreen, FAM/TAMRA oligo fluorescence. shares compounds with APOBEC3G inh;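 active = compounds giving 40% or more inhibition at 20 µM in any one of the three replicates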;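 note: plate controls were DMSO wells with UDG and oligo for no effect and DMSO wells lacking both for full effect; inhibitors lower the FAM signal released by uracil excision and alkaline cleavage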
# Starred values were filed as active, the others as inactive; i = inactive; . = no result shown; + = active, no number. A selection: hits, their analogues and other compounds. The true share with any hit is near 2%.
SMILES,HGIII-sPLA2 inh,Fh CTSL1 inh,APOBEC3G inh,A3A deaminase,NALP1 yeast inh,A3G conf,UDG ctr A3G
COc1ccccc1/C=C/C=N/n1c(-c2ccccn2)n[nH]c1=S,2,0,45*,-4,-18,88*,-4
COc1ccc(CNC(=O)c2cc3ccccc3o2)cc1OC,12,1,71*,-3,27,-3,1
Cc1ccnc(NC(=S)N2CC3CN(c4cccc(C(F)(F)F)c4)CC3C2)c1 (centres undefined),7,.,.,.,.,.,.
Clc1ccccc1-c1nnc2sc(-c3ccc4c(c3)OCO4)nn12,-2,1,53*,-1,8,40*,-6
COc1ccccc1NS(=O)(=O)c1cc(NC(=O)c2sccc2C)ccc1N1CCCC1,-11,-1,42*,-1,3,+,-3
OC1c2cc(Br)ccc2N=C2CCCN21 (centres undefined),7,-7,0,-8,28,.,.
Cc1[nH]n(-c2ccccc2)c(=S)c1C=NCCCN=Cc1c(C)[nH]n(-c2ccccc2)c1=S,11,6,62*,5,6,54*,-3
CCOc1ccccc1NC(=O)COC(=O)C(CC(C)C)N1C(=O)C2CC=CCC2C1=O (centres undefined),-8,-2,-9,-5,20,.,.
COC(=O)[C@H](C(C)C)N1Cc2nnn(Cc3ccccc3)c2-c2cc(F)ccc2S1(=O)=O,3,.,.,.,.,.,.
Cc1ccc(N2C(=O)[C@@H]3C(c4cccnc4)=NO[C@@H]3C2=O)cc1,1,4,57*,-1,28,1,-3
O=C1CCC[C@H]2CC3(CC[C@]24CCCN14)OCCO3,1,.,.,.,.,.,.
COc1ccc(Cl)cc1NC(=O)c1ccccc1C,2,1,41*,1,2,2,.
S=c1[nH]nc(COc2ccc(Cl)cc2)n1-c1ccc(Cl)cc1,2,15,-3,2,10,.,.
COc1cccc(/C=N/n2c(-c3cc(C)[nH]n3)n[nH]c2=S)c1O,3,-3,53*,-4,-16,85*,6
O=S(=O)(c1cccc(-c2n[nH]c(=S)n2-c2cccc(C(F)(F)F)c2)c1)N1CCOCC1,16,.,7,-2,.,.,.
CNc1n[nH]c(=S)s1,-1,-5,67*,-4,-16,76*,-6
CN(C)c1ccc(/C=C(\C#N)C(=O)NCc2ccco2)cc1,.,3,-9,-5,13,.,.
COc1cccc(Nc2ccc(-n3ccnc3)nn2)c1,1,-7,-5,-7,-2,.,.
CCn1c(-c2cccc(Cl)c2)n[nH]c1=S,11,-2,47*,-5,-18,77*,-3
CCn1c(N)c(C(=O)NCC2CCCO2)sc1=S (centres undefined),-1,-1,40*,-13,-4,67*,1
CC(C)n1cc(CN2CCC(n3nccc3NC(=O)Cc3ccccc3)CC2)cn1,10,1,71*,4,5,4,.
CCn1c(=O)c2c3c(sc2n2c(=S)[nH]nc12)CCC3,7,-2,59*,-9,2,88*,-2
O=C1C2C3C=CC(CO)(O3)C2C(=O)N1c1ccccc1-c1ccccc1 (centres undefined),.,-1,60*,-3,0,69*,2
Nc1ccc(N2CCCCC2)cc1N1CCCCC1,8,-3,0,-6,1,.,.
COCCCNC(=S)NNC(=S)Nc1ccc(F)cc1F,-1,1,55*,-1,-8,86*,-8
SMILES,HGIII-sPLA2 inh,Fh CTSL1 inh,APOBEC3G inh,A3A deaminase,NALP1 yeast inh,A3G conf,UDG ctr A3G
Cc1cc(O)c(/C=N/Nc2ccccc2Cl)c(=O)o1,-1,0,47*,-2,25,3,-2
c1ccc(-c2cc(-c3ccccc3)ncn2)cc1,15,-1,-10,-2,.,.,.
CCCCN=C(N)NC(=O)OCc1ccccc1,4,.,.,.,.,.,.
Cc1cc(-c2csc(N)n2)c(C)n1CCC(C)C,2,-1,40*,6,7,13,.
COC(=O)c1cc(=O)nc2sc(-c3ccc(F)cc3)nn12,.,2,42*,6,-8,34*,-3
Cc1cccc(C(=O)Nc2scc(-c3ccc(Br)cc3)c2C(=O)O)c1,-5,-7,-6,-3,.,.,.
COc1ccc(CCNC(=O)Cn2ncc3c2-c2cc(C)ccc2OC3)cc1,-8,.,.,.,.,.,.
O=C(CCN1C(=O)/C(=C/c2ccc(Cl)cc2)SC1=S)Nc1ccc(C(=O)O)cc1,-4,-5,40*,-4,5,-5,-3
CC(=O)NNc1nc(-c2ccccc2)cs1,4,-3,1,0,8,.,.
O=C(Nc1cccc2ncccc12)c1ccc(F)cc1,-1,-3,-5,-2,2,.,.
CCOC(=O)CSc1nc2c(sc(=S)n2-c2ccccc2)c(=O)n1-c1ccc(OC)cc1OC,-3,4,41*,4,-12,28*,-4
CCC1Sc2ccccc2N(CC(=O)NC2CC2)C1=O (centres undefined),-1,4,-7,1,3,.,.
Cc1cccc(-n2c(-c3ccco3)n[nH]c2=S)c1,6,0,54*,-2,6,60*,-4
COC(=O)[C@]12C[C@H](CC(=O)N3CCCCC3)C(=O)N(Cc3cccc4ccccc34)C1=C[C@H](C(C)C)O[C@@H]2C1CC1,-1,.,.,.,.,.,.
COCCn1nnnc1C(c1cccs1)N1CCN(c2nc3ccccc3s2)CC1 (centres undefined),-16,3,57*,3,14,0,.
CCCN(C(=O)c1ccco1)c1nnc(-c2cccc(C)c2)s1,1,2,65*,1,5,0,.
Cc1cc(C)c2c(=O)n(CC(=O)Nc3cccc(F)c3)sc2n1,2,2,76*,5,15,84*,1
CCCCCCNC(=O)N[C@@H](C(=O)NCCC[C@H]1CN2C(=NC[C@@H]2Cc2ccccc2)N1CCc1cccc(OC)c1)C(C)C,.,-10,54*,10,.,32*,.
c1cncc(-c2nnc(-c3cccnc3)nn2)c1,8,2,44*,7,26,22*,-1
Cc1ccc(-n2c(SCC(=O)Nc3ccccc3-c3ccccc3)nnc2-c2cnccn2)cc1,8,.,.,.,.,.,.
Cc1ccc(/C=N/NC(=O)c2ccc(Br)o2)s1,-1,0,59*,-1,16,-3,2
COC(=O)[C@]12C[C@H](CC(=O)N3CCN(C(=O)c4ccco4)CC3)C(=O)N(Cc3ccco3)C1=C[C@H](C1CCCC1)O[C@@H]2C,-10,.,.,.,.,.,.
CSS(=O)(=O)c1cccc2cccnc12,0,-2,78*,1,20,77*,0
COC(=O)c1sc(NC(=O)c2cc(-c3ccccc3)nc3ccccc23)c(C#N)c1C,-5,7,64*,0,17,58*,3
CN(C)S(=O)(=O)c1ccc2c(c1)c(=O)c(C(=O)NCCCN1CCCCCC1)cn2C,0,1,52*,5,15,5,.
O=C(Nc1nc2c(Cl)ccc(Cl)c2s1)C1CC1,-7,2,3,-1,-5,.,.
